Common to all, as to assay: NCI-60 one-dose screen, 48 h (100 = growth as untreated, 0 = no growth, -100 = all killed)
For one experiment, the system named is DU-145 prostate. As to conditions: 10 µM unless noted.
A further experiment relates to K-562 leukemia. The conditions noted are these: 10 µM unless noted.
The next experiment deals with MALME-3M melanoma. The conditions noted are these: 10 µM unless noted.
A further experiment deals with RXF 393 renal. The conditions noted are these: 10 µM unless noted.
The test system of a further experiment is SF-268 CNS. The conditions noted are these: 10 µM unless noted.
In the next experiment the test system is SF-295 CNS. The conditions noted are these: 10 µM unless noted.
A further experiment deals with SF-539 CNS. The conditions noted are these: 10 µM unless noted.
The subject of a further experiment is UACC-257 melanoma. As to conditions: 10 µM unless noted.
The next experiment concerns M14 melanoma. The conditions noted are these: 10 µM unless noted.
Another experiment deals with HCT-15 colon. As to conditions: 10 µM unless noted.
The test system of the next experiment is HT29 colon. The conditions noted are these: 10 µM unless noted.
The next experiment has as its system SNB-75 CNS. The conditions noted are these: 10 µM unless noted.
The next experiment has as its system SNB-19 CNS. The conditions noted are these: 10 µM unless noted.
For the next experiment, the system named is U251 CNS. As to conditions: 10 µM unless noted.
The test system of another experiment is PC-3 prostate. The conditions noted are these: 10 µM unless noted.
Another experiment relates to SK-MEL-5 melanoma. As to conditions: 10 µM unless noted.
The subject of another experiment is UACC-62 melanoma. As to conditions: 10 µM unless noted.
Another experiment has as its system SK-MEL-28 melanoma. The conditions noted are these: 10 µM unless noted.
The next experiment relates to MDA-MB-231 breast. As to conditions: 10 µM unless noted.
For the next experiment, the system named is LOX IMVI melanoma. As to conditions: 10 µM.

This is part of a sample that, as a whole, favours compounds with a hit. Of some 83,000 tested, about 20% had one in any assay.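 Single-concentration screen, 48 h exposure, 96-well plates. Endpoint: percent growth. Below 10 = active.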 Unmarked numbers belong to inactive results. Activity calls are given as the source filed them.

Experimental findings from PubChem BioAssay (NCI) are described below.

Regarding `CC1=C(C(=O)OCc2ccccc2)C(c2c(O)cc(O)cc2O)n2c(nc3ccccc32)N1` (stereo unspecified), the growth with DU-145 prostate is 82.3%; in the experiment on K-562 leukemia it was 17.4%; with MALME-3M melanoma, 52.7%; in the experiment with RXF 393 renal, 25.5%; in the experiment with SF-268 CNS it was 52.7%; in the experiment with SF-295 CNS, 25.4%. Moreover, the growth with SF-539 CNS was 16.8%; in the experiment on UACC-257 melanoma, 47.9%; with M14 melanoma it was 41.7%; in the experiment on HCT-15 colon, 39%; with HT29 colon it was 38.7%; in the experiment on SNB-75 CNS, 13%. Moreover, the growth with SNB-19 CNS is 59.7%; in the experiment on U251 CNS it was 42.7%; with PC-3 prostate, 49.2%; in the experiment on SK-MEL-5 melanoma, 53%; in the experiment on UACC-62 melanoma, 14.7%; in the experiment with SK-MEL-28 melanoma, 60.2%.
`CC1=C(C(=O)c2ccccc2)C(c2cccc(Cl)c2Cl)n2c(nc3ccccc32)N1` (stereo unspecified): the growth in the experiment on DU-145 prostate was 58.1%; with K-562 leukemia it was 61.4%; in the experiment with MALME-3M melanoma it was 57.9%; in the experiment with RXF 393 renal, 42.8%; in the experiment with SF-268 CNS, 43.6%; with SF-295 CNS it was 63.3%. In addition, the growth with SF-539 CNS was 16.6%; with UACC-257 melanoma it was 76.2%; with M14 melanoma, 81.8%; in the experiment with HCT-15 colon it was 68.7%; in the experiment on HT29 colon, 54.6%; with SNB-75 CNS, 43%. Further, the growth was 39.3% with SNB-19 CNS; 16.9% in the experiment on U251 CNS; 45% with PC-3 prostate; 54.5% in the experiment on SK-MEL-5 melanoma; 36.6% in the experiment on UACC-62 melanoma; 90.2% with SK-MEL-28 melanoma.
`CC(=O)Nc1ccc(-c2cn(-c3cccc(C(=O)Nc4ccc(N5CCN(C)CC5)cc4)c3)nn2)cn1`: the growth with DU-145 prostate was 83.4%; in the experiment on K-562 leukemia it was 31.5%; in the experiment on MALME-3M melanoma, 72%; in the experiment with RXF 393 renal it was 97%; in the experiment on SF-268 CNS, 88.7%; with SF-295 CNS it was 58.6%. For the same compound, the growth is 68.6% in the experiment on SF-539 CNS; 100% in the experiment with UACC-257 melanoma; 87% in the experiment on M14 melanoma; 91.5% in the experiment on HCT-15 colon; 6.82% (active) with HT29 colon; 99% in the experiment with SNB-75 CNS. In addition, the growth in the experiment with SNB-19 CNS is 49.4%; with U251 CNS, 50.8%; with PC-3 prostate it was 72.2%; in the experiment on SK-MEL-5 melanoma, 87.8%; in the experiment with UACC-62 melanoma it was 114%; in the experiment on SK-MEL-28 melanoma it was 101%.
As for `O=c1[nH]c2ccc(Cl)cc2cc1CSc1nccc(-c2ccc(Cl)cc2)n1`, the growth in the experiment on DU-145 prostate was 78.9%; with K-562 leukemia, 64.7%; with MALME-3M melanoma it was 51%; with MDA-MB-231 breast it was 45.7%; in the experiment on RXF 393 renal, 35.3%; with SF-268 CNS it was 54.3%. For the same compound, the growth in the experiment on SF-295 CNS is 16.8%; with SF-539 CNS, 3.24% (active); with UACC-257 melanoma it was 60.9%; in the experiment with HCT-15 colon, 56.9%; in the experiment with HT29 colon it was 67.7%; with SNB-19 CNS, 40.4%. Also, the growth was 47.4% in the experiment on U251 CNS; 49.9% in the experiment with PC-3 prostate; 48.6% in the experiment on SK-MEL-5 melanoma; 31.8% with UACC-62 melanoma; 57.5% in the experiment with LOX IMVI melanoma; 46.1% in the experiment with SK-MEL-28 melanoma.
Regarding `COc1ccc(-c2ccnc(SCc3cc4ccccc4[nH]c3=O)n2)cc1`, the growth is 81.2% in the experiment with DU-145 prostate; 11.1% with K-562 leukemia; 65.9% in the experiment on MALME-3M melanoma; 59.1% in the experiment with MDA-MB-231 breast; 40.2% in the experiment with RXF 393 renal; 87.7% with SF-268 CNS. The growth in the experiment on SF-295 CNS is 50.3%; with SF-539 CNS, 50%; with UACC-257 melanoma, 79.5%; with HCT-15 colon, 28.2%; with HT29 colon, 29.5%; in the experiment with SNB-19 CNS it was 64%. Further, the growth is 64.1% with U251 CNS; 69.6% in the experiment with PC-3 prostate; 59.1% in the experiment on SK-MEL-5 melanoma; 44.8% with UACC-62 melanoma; 73% with SK-MEL-28 melanoma.
`O=C(/C=C/c1cccc(OCc2ccc(F)cc2)c1)c1nc2ccccc2[nH]1`: the growth in the experiment on DU-145 prostate was 70.3%; in the experiment on K-562 leukemia it was -14.6% (active); with MALME-3M melanoma, 95.8%; in the experiment with RXF 393 renal, 57.7%; in the experiment on SF-268 CNS it was 95.1%; in the experiment with SF-295 CNS it was 74.2%. The growth was 44.7% in the experiment on SF-539 CNS; 76.1% in the experiment on UACC-257 melanoma; 13.8% with M14 melanoma; -58.4% (active) in the experiment with HCT-15 colon; -46.1% (active) in the experiment on HT29 colon; 116% in the experiment on SNB-75 CNS. Besides, the growth is 68.4% in the experiment on SNB-19 CNS; -70.9% (active) in the experiment with U251 CNS; 15% in the experiment with PC-3 prostate; 65.5% in the experiment with SK-MEL-5 melanoma; 72.6% in the experiment with UACC-62 melanoma; 104% in the experiment with SK-MEL-28 melanoma.
For `N#Cc1c(-c2ccccc2Cl)cc(-c2c[nH]c3ccccc23)[nH]c1=O`, the growth was 66% in the experiment with DU-145 prostate; 20% with K-562 leukemia; 57.2% in the experiment with MALME-3M melanoma; 48.7% in the experiment on RXF 393 renal; 80% in the experiment with SF-268 CNS; 75.8% in the experiment on SF-295 CNS. Moreover, the growth in the experiment with SF-539 CNS is 52.2%; with UACC-257 melanoma it was 82.3%; with M14 melanoma it was 64.1%; in the experiment with HCT-15 colon, 48.7%; with HT29 colon it was 107%; in the experiment with SNB-75 CNS it was 25.7%. Moreover, the growth in the experiment with SNB-19 CNS is 69.5%; with U251 CNS, 67%; in the experiment with PC-3 prostate, 72.8%; with SK-MEL-5 melanoma it was 63.8%; with UACC-62 melanoma it was 50.3%; in the experiment with SK-MEL-28 melanoma, 65.3%.
Turning to `CCCCSc1nc(Nc2ccc(C(C)=O)cc2)c(C#N)c(-c2ccc(OC)cc2)n1`, the growth with DU-145 prostate is 88.5%; with K-562 leukemia, 69.6%; in the experiment with MALME-3M melanoma, 77.2%; in the experiment on MDA-MB-231 breast, 60.6%; with SF-268 CNS, 63.1%; in the experiment on SF-295 CNS, 47.6%. Besides, the growth was 25.9% in the experiment on SF-539 CNS; 104% in the experiment on UACC-257 melanoma; 91.8% in the experiment on M14 melanoma; 74.9% in the experiment with HCT-15 colon; 78.5% with HT29 colon; 93% in the experiment on SNB-75 CNS. Besides, the growth in the experiment with U251 CNS is 10.2%; in the experiment with PC-3 prostate, 90.8%; in the experiment on SK-MEL-5 melanoma it was 90.1%; with UACC-62 melanoma, 96.2%; in the experiment on LOX IMVI melanoma, 39.7%; in the experiment on SK-MEL-28 melanoma, 91%.
`Cc1ccc(-c2nc(C#N)c(S(=O)(=O)N3CCN(S(=O)(=O)c4ccccc4)CC3)o2)cc1`: the growth with DU-145 prostate is 28.8%; in the experiment on K-562 leukemia, -28.1% (active); with MALME-3M melanoma, -77.4% (active); in the experiment on MDA-MB-231 breast, 31.4%; in the experiment on RXF 393 renal, -89.2% (active); with SF-268 CNS, 56.5%. Besides, the growth with SF-295 CNS is 149%; in the experiment with SF-539 CNS, -43.4% (active); in the experiment on UACC-257 melanoma, 44.7%; in the experiment on HCT-15 colon, -85.8% (active); in the experiment with SNB-75 CNS, 103%; with SNB-19 CNS, 74.9%. In addition, the growth in the experiment with U251 CNS was 24.3%; in the experiment with PC-3 prostate it was 52.3%; with SK-MEL-5 melanoma, 0.485% (active); with UACC-62 melanoma it was 18.5%; in the experiment on LOX IMVI melanoma, -92.2% (active); in the experiment with SK-MEL-28 melanoma, 18.9%.
